Compounds with a hit are over-represented: about 2.7% of the library has one in this group of screens.
PfGluPho inh: PfG6PD (Plasmodium falciparum) enzyme inhibition; inhibition, % at 20 µM; AID 504690; PfGluPho enzyme, NADPH resazurin-diaphorase fluorescence; 350,000 compounds, 0.78% hits;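 active = inhibition reaching at least a set limit at 20 µM in the primary screen, cut at about 59% in these data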
KLK7 zymogen act: activates the human kallikrein-7 zymogen; purified proKLK7, EDANS-DABCYL substrate fluorescence; 100% is mature enzyme control, 0% vehicle; 370,000 compounds, 0.9% hits; AID 652039; activation, % at 7 µM;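 active = activation above the mean of all tested compounds plus 3 SD, computed per campaign excluding outliers beyond control limits, cut at about 13% in these data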
FAS TE block: inhibitors of human fatty acid synthase thioesterase domain; recombinant FAS-TE, OMFH fluorogenic substrate, fluorescence endpoint; inhibition, % at 15 µM; 360,000 compounds, 0.67% hits; AID 602261;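 active = compounds whose normalised, plate-corrected inhibition of enzyme fluorescence in the single-dose primary screen is 50% or more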
Target sequence (P49327 whole entry, looked up, the tested form may be a part): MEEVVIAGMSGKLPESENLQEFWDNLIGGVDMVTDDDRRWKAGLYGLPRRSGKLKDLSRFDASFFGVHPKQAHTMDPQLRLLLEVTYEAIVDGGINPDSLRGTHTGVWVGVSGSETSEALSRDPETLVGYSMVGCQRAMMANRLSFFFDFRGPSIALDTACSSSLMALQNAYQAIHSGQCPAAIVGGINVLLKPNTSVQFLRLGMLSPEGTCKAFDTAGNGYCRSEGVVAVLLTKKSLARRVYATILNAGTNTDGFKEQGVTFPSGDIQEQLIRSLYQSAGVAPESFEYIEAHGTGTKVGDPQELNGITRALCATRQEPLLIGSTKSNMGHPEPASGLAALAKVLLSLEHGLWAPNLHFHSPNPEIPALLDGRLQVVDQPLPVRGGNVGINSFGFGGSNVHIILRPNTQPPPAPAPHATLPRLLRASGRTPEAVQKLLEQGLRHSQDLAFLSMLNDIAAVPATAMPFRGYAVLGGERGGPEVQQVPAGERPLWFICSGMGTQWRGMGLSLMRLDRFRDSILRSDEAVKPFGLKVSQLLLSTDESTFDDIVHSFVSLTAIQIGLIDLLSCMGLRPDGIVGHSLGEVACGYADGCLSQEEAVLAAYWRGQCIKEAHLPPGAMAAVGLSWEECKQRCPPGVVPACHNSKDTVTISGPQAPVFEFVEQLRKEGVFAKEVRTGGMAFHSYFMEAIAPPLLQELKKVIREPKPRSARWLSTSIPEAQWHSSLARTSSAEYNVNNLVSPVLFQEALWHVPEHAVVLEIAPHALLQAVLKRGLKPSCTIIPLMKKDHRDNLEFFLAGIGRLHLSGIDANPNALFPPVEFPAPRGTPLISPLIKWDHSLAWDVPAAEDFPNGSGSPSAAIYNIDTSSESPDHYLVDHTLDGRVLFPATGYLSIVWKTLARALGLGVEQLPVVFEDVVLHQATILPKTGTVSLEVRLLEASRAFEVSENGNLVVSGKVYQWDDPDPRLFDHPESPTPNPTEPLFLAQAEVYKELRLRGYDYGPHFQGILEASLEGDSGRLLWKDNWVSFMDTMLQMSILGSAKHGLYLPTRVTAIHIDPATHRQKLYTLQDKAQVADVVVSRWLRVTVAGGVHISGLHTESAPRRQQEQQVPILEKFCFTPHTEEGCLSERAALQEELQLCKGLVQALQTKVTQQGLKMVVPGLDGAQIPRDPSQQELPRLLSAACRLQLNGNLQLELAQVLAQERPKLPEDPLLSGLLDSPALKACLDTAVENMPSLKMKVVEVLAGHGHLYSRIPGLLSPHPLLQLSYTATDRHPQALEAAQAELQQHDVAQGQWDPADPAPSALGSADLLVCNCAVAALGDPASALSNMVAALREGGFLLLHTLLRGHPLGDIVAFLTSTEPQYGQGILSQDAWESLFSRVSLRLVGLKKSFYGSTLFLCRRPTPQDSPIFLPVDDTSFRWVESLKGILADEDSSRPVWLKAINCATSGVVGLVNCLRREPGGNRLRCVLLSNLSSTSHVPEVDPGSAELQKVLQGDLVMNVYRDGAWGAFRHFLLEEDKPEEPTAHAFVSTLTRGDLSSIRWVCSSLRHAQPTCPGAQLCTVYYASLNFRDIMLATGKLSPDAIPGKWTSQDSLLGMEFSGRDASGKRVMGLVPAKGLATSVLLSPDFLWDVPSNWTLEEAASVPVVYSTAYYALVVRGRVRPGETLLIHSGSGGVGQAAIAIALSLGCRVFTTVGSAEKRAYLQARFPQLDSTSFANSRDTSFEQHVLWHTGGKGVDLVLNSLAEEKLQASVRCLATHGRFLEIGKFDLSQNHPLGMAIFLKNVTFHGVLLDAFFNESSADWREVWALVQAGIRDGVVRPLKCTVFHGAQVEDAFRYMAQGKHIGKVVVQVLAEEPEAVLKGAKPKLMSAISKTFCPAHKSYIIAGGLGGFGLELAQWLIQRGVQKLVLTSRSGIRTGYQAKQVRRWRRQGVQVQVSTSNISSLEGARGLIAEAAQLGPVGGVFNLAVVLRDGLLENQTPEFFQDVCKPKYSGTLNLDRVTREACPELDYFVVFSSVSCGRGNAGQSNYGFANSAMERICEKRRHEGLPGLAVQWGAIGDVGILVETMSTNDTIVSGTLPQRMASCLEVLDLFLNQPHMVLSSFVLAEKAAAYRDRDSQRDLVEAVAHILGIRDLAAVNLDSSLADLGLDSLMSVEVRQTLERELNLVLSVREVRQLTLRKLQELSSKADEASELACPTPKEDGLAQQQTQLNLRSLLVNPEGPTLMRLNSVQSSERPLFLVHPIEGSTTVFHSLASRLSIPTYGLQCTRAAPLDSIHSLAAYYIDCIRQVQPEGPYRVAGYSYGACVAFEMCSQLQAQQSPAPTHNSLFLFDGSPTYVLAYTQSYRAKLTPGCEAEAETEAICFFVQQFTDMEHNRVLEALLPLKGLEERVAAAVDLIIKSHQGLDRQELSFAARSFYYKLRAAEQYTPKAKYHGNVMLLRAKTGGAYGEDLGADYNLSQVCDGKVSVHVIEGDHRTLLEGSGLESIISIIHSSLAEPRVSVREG
Neddyl block: blocks human cullin neddylation. P61081+Q13564. TR-FRET cullin neddylation, biochemical. calls only at 25 µM. 360,000 compounds, 0.58% hits. AID 651699; in the data active = inhibition above about 36%
Large screens that a line does not name were inactive.

COCCNC(=O)[C@@H]1CSC2c3ccc(OC)c(OC)c3C(=O)N21 (stereo not given in full)	none (not shown: Neddyl block)
CCCCc1cc(=O)oc2cc(C)cc(O)c12	none
CCc1cc2c(=O)c(-c3nc4ccccc4[nH]3)coc2c(CN2CCCCC2C)c1O (stereo not given)	none
CC(C)c1ccc(/C=C/C(=O)NC(=S)NN2CCOCC2)cc1	none
Cc1oc2c(c1C(=O)NCc1cccnc1)C(=O)c1ccccc1C2=O	PfGluPho inh 103 (no result: KLK7 zymogen act, FAS TE block, Neddyl block)
Cc1[nH]nc2c1C(c1ccccc1)C1=C(CC(C)(C)CC1=O)N2 (stereo not given)	none (no result: KLK7 zymogen act)
O=C(NCc1ccccc1)c1nc(-c2c(F)cccc2F)oc1-c1ccccc1	Neddyl block active (not shown: PfGluPho inh, FAS TE block)
CC(=O)Nc1ccc(/C=C/c2nc3ccccc3o2)cc1	Neddyl block active
O=C(Nc1nnc(S(=O)(=O)N2CCCCCC2)s1)c1ccccc1	none
O=c1c2c([N+](=O)[O-])cc([N+](=O)[O-])cc2sn1Cc1ccccc1	PfGluPho inh 124
COc1ccc(CN2CCC(CNC(=O)Nc3ccc(Cl)cc3)CC2)cc1	none (no result: PfGluPho inh, FAS TE block, Neddyl block)
O=C(CCn1nc(-c2ccc(Cl)cc2)ccc1=O)N1CCN(c2ccccc2)CC1	FAS TE block 51
Cc1cccn2c(=O)c3cc(S(=O)(=O)c4ccccc4)c(=N)n(Cc4ccco4)c3nc12	none (not shown: Neddyl block)
CSCCC(c1nc2ccccc2[nH]1)n1c(/C=C/c2ccc(F)c(F)c2)nc2ccccc21 (stereo not given)	none (not shown: PfGluPho inh, FAS TE block, Neddyl block)
COc1cccc(/C=C2/NC(=O)N(CC(=O)Nc3ccc(C)cc3)C2=O)c1OCc1cccc(C(=O)O)c1	Neddyl block active
Cc1sc(NC(=O)c2ccco2)c(C(c2ccccc2)N2CCC(C)CC2)c1C (stereo not given)	Neddyl block active
COc1ccc2c(c1)c(C)cc[n+]2Cc1ccccc1	Neddyl block active
Cc1ccc(C(=O)N/C(=C\c2cccs2)c2nc3ccccc3[nH]2)cc1	Neddyl block active
O=[N+]([O-])c1ccccc1/C=C/C=Nn1c(-c2ccc(F)cc2)n[nH]c1=S	none (no result: PfGluPho inh, FAS TE block, Neddyl block)
Cc1ccc(-c2[nH]ncc2C(=O)c2ccc(Br)cc2)c(O)c1	none
Cc1ccc2cc3cc(C(=O)NC4CC4)oc3nc2c1	none
COc1ccc(-n2c(SCC(=O)NCC3CCCO3)nc3ccccc3c2=O)cc1Cl (stereo not given)	none
CCN(CC)c1ccc(/C=N/NC(=O)C(O)c2ccccc2)cc1 (stereo not given)	Neddyl block active
COCCOC(=O)C1=C(C)NC(C)=C(C(=O)OCCOC)C1/C=C/c1ccccc1OC	Neddyl block active
CCN(CC)c1ccc(/C=N/NC(=O)c2ccc(Br)o2)cc1	none (not shown: Neddyl block)
CC(C)(C)C1CCc2c(sc(NC(=O)c3ccco3)c2C(N)=O)C1 (stereo not given)	none
CC(C)OCCCNc1ncnc2c1[nH]c1ccccc12	Neddyl block active
O=c1c2c([N+](=O)[O-])cc([N+](=O)[O-])cc2sn1-c1ccc(Br)cc1	PfGluPho inh 121 (no result: KLK7 zymogen act)
O=C(NC1CCCCC1)C1c2ccccc2OCC(=O)N1Cc1ccccc1 (stereo not given)	none (no result: PfGluPho inh)
COc1ccc(OC)c(/C=C/C(=O)NC2=NCCS2)c1	Neddyl block active
COc1ccc(C(C(=O)Nc2ccc3c(c2)OCCO3)n2c(=O)c(-c3ccco3)nc3ccccc32)cc1 (stereo not given)	none (no result: PfGluPho inh, FAS TE block)
CN(C)c1ccc(/C=N/NC(=O)c2ccc3c(c2)OCCO3)cc1	Neddyl block active
Nc1c(C(=O)Nc2ccc(Cl)cc2)oc2ccccc12	Neddyl block active
CCCCC1OC23CCCCC2C(C#N)(C#N)C1(C#N)C(=N)O3 (stereo not given)	Neddyl block active
CSCCCNC(=O)CN1C(=O)C2CCCCN2C(=O)c2ccccc21 (stereo not given)	none (no result: PfGluPho inh, FAS TE block, Neddyl block)
Cc1ccc(-n2c(Cl)c(Cl)nc(Cl)c2=O)cc1	FAS TE block 78 (not shown: KLK7 zymogen act, Neddyl block)
Cc1ccc(C(C)C)c(OCc2ccc(C(=O)N/N=C/c3ccc(C(=O)O)cc3)cc2)c1	none
O=C(/C=C/c1ccccc1)Nc1ccc2c(c1)C(=O)NC2=O	Neddyl block active
CCOc1cc(OCC)cc(C(=O)N2CCC[C@H]2C(=O)N2CCC[C@H]2C(=O)NCc2cccc(OC)c2)c1	none (no result: PfGluPho inh)
CCOC(=O)CSc1nc2c(sc(=S)n2-c2ccccc2)c(=O)n1-c1ccc(OC)cc1OC	PfGluPho inh 65
CC1CCc2sc(NC(=O)c3ccc(N4C(=O)CCC4=O)cc3)c(C(N)=O)c2C1 (stereo not given)	Neddyl block active
Cc1cc(NC(=O)c2ccc(NS(=O)(=O)c3ccc(F)cc3)cc2)no1	none (no result: PfGluPho inh, FAS TE block, Neddyl block)
COc1ccc(-c2cc(C(=O)N3CCCC3)c3ccccc3n2)cc1OC	none
COc1ccc([C@H]2C[C@@H](n3cc(C4CC4)nn3)[C@H](O)CN2CC2CCCCC2)cc1	none
COc1ccc2oc(=O)c(C(=O)Oc3ccc(NC(C)=O)cc3)cc2c1	KLK7 zymogen act 215
COc1ccc(-c2cc(C(=O)N3CCCCC3)c3ccccc3n2)cc1OC	Neddyl block active
Nc1ccc(Cn2ccc3c4c(N)nc(N)nc4ccc32)cc1	none
O=S1(=O)CC2c3ccccc3CN2CN1Cc1ccccc1 (stereo not given)	none (no result: PfGluPho inh, FAS TE block, Neddyl block)
COc1c(OC(C)=O)ccc(/C=C/c2ccc3ccccc3n2)c1[N+](=O)[O-]	FAS TE block 59
Cn1cnc([N+](=O)[O-])c1S(=O)(=O)Oc1cccc2ccccc12	FAS TE block 66 (not shown: Neddyl block)
CN1CCN(c2ccccc2NC(=O)c2ccc(-c3ccc(Cl)c(Cl)c3)o2)CC1	Neddyl block active
CC1CCCCC1NC(=O)CN1c2cccc3cccc(c23)S1(=O)=O (stereo not given)	Neddyl block active
Cc1ccc(C(C)C)c(OCc2ccc(C(=O)N/N=C/c3ccc(O)cc3O)cc2)c1	Neddyl block active
OCCN1CCN(c2ncnc3c2ncn3[C@H]2CN(Cc3ccc4c(c3)OCO4)C[C@@H](CO)O2)CC1	none (no result: PfGluPho inh)
COC(=O)[C@]12C[C@H](CC(=O)N3CCOCC3)C(=O)N(Cc3ccc(Cl)cc3Cl)C1=C[C@H](C1CCCC1)O[C@@H]2C	none (no result: PfGluPho inh, FAS TE block, Neddyl block)
CCN(CC)C(=O)CSc1nc2c(sc(=S)n2-c2ccccc2)c(=O)n1-c1ccccc1OC	none
Cc1ccc(N(C)c2nc(N)nc(N)c2N=O)cc1	KLK7 zymogen act 44 (no result: PfGluPho inh, FAS TE block, Neddyl block)
CC(=O)Nc1cc(-c2cccc(F)c2)cn2c(-c3ccc(F)c(Cl)c3)cnc12	none (no result: PfGluPho inh)
NS(=O)(=O)c1cc(C(=O)OCC(=O)Nc2ccc(Cl)cc2[N+](=O)[O-])ccc1Cl	none
CCC(C(=O)NC1CCCC1)n1c(-c2ccnc3ccccc23)nc2ccccc21 (stereo not given)	none (no result: PfGluPho inh, FAS TE block)
Cc1ccc2c(c1)CO[C@@]21O[C@H](CCO)C[C@H](O)[C@H]1O	none
Nc1ccccc1C(=O)NNC(=O)C(=O)/C=C(\O)c1ccccc1	Neddyl block active
Nc1nc2c(s1)CCc1c-2cnn1-c1ccccc1	PfGluPho inh 98 (no result: KLK7 zymogen act)
Cc1cccn2c(=O)c3cc(C(=O)NC4CCCCC4C)n(C)c3nc12 (stereo not given)	none (not shown: Neddyl block)
Cc1ccc(/C=C/C(=O)N2CCN(c3ccc(F)cc3)CC2)o1	none

Source: PubChem (several laboratories)
